Laboratory results reported in PubChem BioAssay AID1159580 (chemical genetic matrix, 2015).
Where “and” joins values, the source holds several entries; their conditions need not be identical. Identical values can stand only once. About 2,000 (36%) of roughly 5,500 compounds were called active. Roughly 18% stayed inconclusive and do not appear here. Cut-off read from the data, not from the text of the source: active = normalized growth mostly below about 0.91 (no sharp cut-off); inconclusive = no clear call, values can overlap the other calls; inactive = mostly above about 0.92. The list shows a part of the results.

Experiment: chemical genetic growth profiling, strain panel (AID 1159580);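 note: tested at 20 µM; growth read once vehicle control cultures reached saturation at 30 °C; 1 = growth at the plate median or of vehicle wells; lower values mean less growth of the strain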
Details: S. cerevisiae deletion strains, growth OD

Measured: normalized growth

COc1ccc(-c2cc(=O)c3c(O)cc(O)cc3o2)cc1
0.957 (inactive) and 0.879 (active): locus YJL095W, strain BCK1, stronger effect = lower value
inactive: locus YAL013W, strain DEP1, stronger effect = lower value 1.01 | locus YAL021C, strain ccr4, stronger effect = lower value 0.967 | locus YAL026C, strain drs2, stronger effect = lower value 0.975 | locus YAL030W, strain snc1, stronger effect = lower value 1 | locus YBL061C, strain skt5, stronger effect = lower value 1 | locus YBR009C, strain hhf1, stronger effect = lower value 0.939 | locus YBR021W, strain FUR4, stronger effect = lower value 1.02 | locus YBR023C, strain chs3, stronger effect = lower value 0.961 | locus YBR171W, strain sec66, stronger effect = lower value 0.999 | locus YBR229C, strain ROT2, stronger effect = lower value 1 | locus YBR231C, strain swc5, stronger effect = lower value 0.981 | locus YBR279W, strain paf1, stronger effect = lower value 0.977 | locus YCL011C, strain gbp2, stronger effect = lower value 0.958 | locus YCL016C, strain dcc1, stronger effect = lower value 0.955 | locus YCL029C, strain bik1, stronger effect = lower value 0.976 | locus YCL069W, strain vba3, stronger effect = lower value 0.967 | locus YCR088W, strain abp1, stronger effect = lower value 0.987 | locus YDL005C, strain med2, stronger effect = lower value 1.02 | locus YDL035C, strain GPR1, stronger effect = lower value 1.03 | locus YDL040C, strain nat1, stronger effect = lower value 0.996 | locus YDL074C, strain BRE1, stronger effect = lower value 0.95 | locus YDL101C, strain DUN1, stronger effect = lower value 0.978 | locus YDL185W, strain tfp1, stronger effect = lower value 0.963 | locus YDL192W, strain arf1, stronger effect = lower value 0.989 | locus YDR001C, strain nth1, stronger effect = lower value 0.988 | locus YDR069C, strain doa4, stronger effect = lower value 1.02 | locus YDR101C, strain arx1, stronger effect = lower value 0.985 | locus YDR137W, strain rgp1, stronger effect = lower value 0.87 | locus YDR159W, strain sac3, stronger effect = lower value 0.996 | locus YDR162C, strain NBP2, stronger effect = lower value 0.999 | locus YDR195W, strain ref2 1.1 | locus YDR297W, strain sur2, stronger effect = lower value 0.994 | locus YDR318W, strain mcm21, stronger effect = lower value 0.982 | locus YDR334W, strain swr1, stronger effect = lower value 0.992 | locus YDR335W, strain msn5, stronger effect = lower value 0.978 | locus YDR388W, stronger effect = lower value 0.979 | locus YDR392W, strain spt3, stronger effect = lower value 0.804 | locus YDR502C, strain sam2, stronger effect = lower value 0.984 | locus YEL003W, strain gim4, stronger effect = lower value 0.963 | locus YEL037C, strain rad23, stronger effect = lower value 0.994 | locus YEL061C, strain CIN8 (second series), stronger effect = lower value 0.988 | locus YEL061C, strain CIN8, stronger effect = lower value 0.987 | locus YER015W, strain faa2, stronger effect = lower value 0.964 | locus YER016W, strain bim1, stronger effect = lower value 1.01 | locus YER110C, stronger effect = lower value 0.972 | locus YER111C, strain swi4, stronger effect = lower value 1.01 | locus YER155C, strain BEM2 (second series), stronger effect = lower value 0.966 | locus YER155C, strain BEM2, stronger effect = lower value 0.991 | locus YER167W, strain BCK2, stronger effect = lower value 1 | locus YFR010W, strain ubp6, stronger effect = lower value 1.01 | locus YGL078C, strain dbp3, stronger effect = lower value 0.978 | locus YGL086W, strain mad1, stronger effect = lower value 0.989 | locus YGL167C, strain pmr1, stronger effect = lower value 1.01 | locus YGL173C, strain kem1, stronger effect = lower value 1.01 | locus YGL227W, strain vid30, stronger effect = lower value 0.99 | locus YGL240W, strain doc1, stronger effect = lower value 0.975 | locus YGL248W, strain PDE1, stronger effect = lower value 0.984 | locus YGL253W, strain hxk2, stronger effect = lower value 0.964 | locus YGR135W, strain pre9, stronger effect = lower value 0.984 | locus YGR252W, strain gcn5, stronger effect = lower value 1.04 | locus YHR013C, strain ard1, stronger effect = lower value 1.06 | locus YHR027C, strain rpn1, stronger effect = lower value 1.01 | locus YHR079C, strain IRE1 (second series), stronger effect = lower value 0.971 | locus YHR094C, strain hxt1, stronger effect = lower value 0.992 | locus YHR129C, strain ARP1, stronger effect = lower value 0.998 | locus YHR142W, strain chs7, stronger effect = lower value 0.914 | locus YHR200W, strain rpn10, stronger effect = lower value 0.979 | locus YIL066C, strain RNR3, stronger effect = lower value 1.01 | locus YIL073C, strain SPO22, stronger effect = lower value 0.942 | locus YIL125W, strain kgd1, stronger effect = lower value 0.996 | locus YIR030C, strain dcg1, stronger effect = lower value 0.981 | locus YJL092W, strain hpr5, stronger effect = lower value 0.983 | locus YJL095W, strain BCK1 (second series), stronger effect = lower value 0.998 | locus YJL115W, strain asf1, stronger effect = lower value 1 | locus YJL129C, strain trk1, stronger effect = lower value 0.946 | locus YJL134W, strain LCB3, stronger effect = lower value 1 | locus YJL154C, strain vps35, stronger effect = lower value 0.999 | locus YJL164C, strain tpk1, stronger effect = lower value 0.931 | locus YJL166W, strain qcr8, stronger effect = lower value 0.965 | locus YJL168C, strain set2, stronger effect = lower value 0.999 | locus YJL187C, strain SWE1 (second series), stronger effect = lower value 0.979 | locus YJL187C, strain SWE1, stronger effect = lower value 1.01 | locus YJR043C, strain POL32, stronger effect = lower value 1.04
active: locus YHR079C, strain IRE1, stronger effect = lower value 0.847 | locus YJR066W, strain TOR1, stronger effect = lower value 0.792
1.01 (inactive) and 0.823 (active): locus YHR030C, strain SLT2, stronger effect = lower value
